# In PubChem BioAssay (EPA / NIEHS):
# Several values for one entry are separate records, joined by “and”; a condition that tells them apart may be missing. Identical values can stand only once. Inconclusive results are not listed. Activity calls are given as the source filed them. The calls were made as follows, unless noted: active = hit-call score of the fitted dose curve at least 0.9, where 1 is the maximum; inconclusive = response in the unintended direction; inactive = score below 0.9.
# Assays:
# [1] = IUF_NPC5_oligodendrocyte_differentiation_120hr: Leibniz Research Institute for Environmental Medicine (IUF) 120-hour Oligodendrocyte Differentiation Assay (NPC5) (AID 2284304);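 also: primary human fetal neural progenitor spheres plated to migrate and differentiate; share of O4-positive cells among Hoechst nuclei found by CNN image analysis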
# Method in brief: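 Human fetal neural progenitor spheres (0.3 mm) plated on poly-D-lysine/laminin in N2 differentiation medium and exposed for 120 h at 7 concentrations, with half-medium renewal at day 3. O4-positive cells identified by CNN, expressed as percent of Hoechst nuclei.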
# [2] = IUF_NPC4_neurite_area_120hr: Leibniz Research Institute for Environmental Medicine (IUF) 120-hour Neuronal Morphology Assay for Neurite Area (NPC4) (AID 2284305)
# Method in brief: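 Endpoint at 120 h: automated imaging of TUBB3/Hoechst-stained differentiating human neural progenitor spheres, neurite area per neuron from skeletonization. DMSO solvent control, not above 0.1%, set the baseline; medium was half-replaced on day 3.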
# [3] = IUF_NPC2-5_cytotoxicity_72hr: Cytotoxicity Assessment at 72 hours in the Leibniz Research Institute for Environmental Medicine (IUF) Neural Progenitor Cell Migration and Differentiation Assay for Cytotoxicity (NPC2-5) (AID 2284306);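 also: LDH release into supernatant measured by resorufin fluorescence marking membrane damage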
# Method in brief: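 Primary human neural progenitor spheres migrate and differentiate on laminin. Compound is present from the start of differentiation, with DMSO kept at or below 0.1%. At 72 h, supernatant LDH is quantified fluorometrically, with values fitted in the positive direction.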
# [4] = IUF_NPC2-5_cytotoxicity_120hr: Cytotoxicity Assessment at 120 hours in the Leibniz Research Institute for Environmental Medicine (IUF) Neural Progenitor Cell Migration and Differentiation Assay (NPC2-5) (AID 2284307)
# Method in brief: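 Human fetal (GW 16-19) neural progenitor spheres (0.3 mm) plated on poly-D-lysine/laminin in N2 differentiation medium, exposed 120 h with half-medium renewal at day 3; 7 concentrations plus solvent control, DMSO ≤0.1%. LDH release in supernatant read by resorufin fluorescence.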
# [5] = IUF_NPC2-5_cell_number_120hr: Cell Number Assessment at 120 hours in the Leibniz Research Institute for Environmental Medicine (IUF) Neural Progenitor Cell Migration and Differentiation Assay (NPC2-5) (AID 2284308; active = hit-call score of the fitted dose curve at least 0.9, where 1 is the maximum; inactive = score below 0.9;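 also: count of Hoechst-stained nuclei in migration zone around plated human neural progenitor spheres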)
# Method in brief: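 Human fetal neural progenitor spheres (0.3 mm) plated on poly-D-lysine/laminin in N2 differentiation medium, exposed five days across 7 concentrations with half-medium refresh at day 3. Hoechst-positive nuclei counted in migration area at 120 h, relative to DMSO.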
# [6] = IUF_NPC2-5_viability_120hr: Viability Assessment at 120 hours in the Leibniz Research Institute for Environmental Medicine (IUF) Neural Progenitor Cell Migration and Differentiation Assay (NPC2-5) (AID 2284312; active = hit-call score of the fitted dose curve at least 0.9, where 1 is the maximum; inactive = score below 0.9)
# Method in brief: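 Human fetal (GW 16-19) neural progenitor spheres of 0.3 mm were plated on poly-D-lysine/laminin in N2 differentiation medium and exposed from day 0 for 120 h, with half-medium refresh at day 3. Viability was read as alamar blue resazurin-to-resorufin fluorescence against DMSO.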
# [7] = VALA_TUBIPS_Antagonist_TubuleLength: VALA Sciences human iPS-derived Endothelial Tubule Formation (TUBIPS) Antagonist Assay (AID 2284313)
# Experimental: VALA_TUBIPS_Agonist is a cell-based, multiplexed assay that uses human iPS-derived endothelial cells (iPSC). Measurements were taken 72 hours after chemical dosing in a 96-well plate.VALA_TUBIPS_Antagonist_TubuleLength is the one of two assay components measured from the VALA_TUBIPS_Antagonist assay. It is designed to make measurements of tubulogenesis, a form of morphology reporter, as detected with fluorescence intensity signals by HCS Fluorescent Imaging technology. This VALA_TUBIPS_Antagonist assay was designed to detect chemical suppression of tubulogenesis, i.e. antagonism.Data from the assay component VALA_TUBIPS_Antagonist_TubuleLength was analyzed at the endpoint, VALA_TUBIPS_Antagonist_TubuleLength, in the positive analysis fitting direction relative to DMSO as the negative control and baseline of activity. Using a type of morphology reporter, loss-of-signal activity can be used to understand developmental effects. To generalize the intended target to other relatable targets, this assay endpoint is annotated to the neurodevelopment intended target family, where the subfamily is tubulogenesis.
# This HUVEC-HDF assay was designed to detect chemical suppression of tubulogenesis, i.e. antagonism. […]
# [8] = VALA_TUBHUV_Antagonist_CellCount: Viability Assessment in the VALA Sciences human Umbilical Vein Endothelial Tubule Formation (TUBHUV) Antagonism Assay (AID 2284310)
# Method in brief: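 Read-out is imaged cell count after nuclear and CD31 staining, fitted against 0.1% DMSO vehicle. Compounds were added for 3 days, in 10 ng/ml VEGF assay medium, to HUVEC–HDF co-cultures pre-grown 3 days.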
# [9] = VALA_TUBIPS_Agonist_TubuleLength: VALA Sciences human iPS-derived Endothelial Tubule Formation (TUBIPS) Agonism Assay (AID 2284311)
# Method in brief: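 Agonist-mode readout is the gain in imaged tubule length versus DMSO baseline. It was measured by fluorescence high-content imaging 72 h after dosing human iPSC-derived endothelial cells.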
# CD69, CD69 (gene 969) = assay: BSK_LPS_CD69: BioMAP Diversity Plus: LPS Assay for CD69 Biomarker Activity (AID 2284303; active = hit-call score of the fitted dose curve at least 0.9, where 1 is the maximum; inactive = score below 0.9); details: primary human HUVEC with PBMC
# Method in brief: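 CD69 surface levels were read by ELISA after 24 h chemical treatment of an LPS-stimulated HUVEC plus PBMC co-culture; positive-direction fit against DMSO vehicle.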
smiles,measurement,setting,value
O=P(OC(CCl)CCl)(OC(CCl)CCl)OC(CCl)CCl,AC50,[1],4.15 µM (active)
same,outcome,[2],inactive
same,outcome,[3],inactive
same,outcome,[4],inactive
same,outcome,[5],inactive
same,outcome,[6],inactive
same,outcome,[7],inactive
CC(C)c1cccc(C(C)C)c1N1C(=O)c2ccc(O)cc2C1=O,outcome,[8],inactive
same,outcome,[9],inactive
same,AC50,[7],10.3 µM (active) and 72.7 µM (active)
Cn1cnc([N+](=O)[O-])c1Sc1ncnc2nc[nH]c12,outcome,"CD69, CD69 (gene 969)",inactive
